Test results taken from PubChem BioAssay (NCATS).
Results filed as inconclusive are left out. Entries that show only a call come without a potency. A number with no mark means an inactive call. Calls of active or inactive are those of the source. The call rests on the fitted dose curve; in most records, active means well fitted curve in the direction sought with a large enough effect; inconclusive means small, poorly fitted or top-dose-only effect, or another doubt; inactive means no such curve, though single readings can be large; an effect the other way counts as inactive or inconclusive.

How the values were obtained:
[1] = molecular target: Rap guanine nucleotide exchange factor 3 (Homo sapiens) (UniProt O95398); experiment: Confirmatory qHTS for antagonist of cAMP-regulated guanine nucleotide exchange factor 3 (EPAC1) (AID 1645880); further: nearly all actives have a fitted effect of over 55% in size
In short: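 Nucleotide exchange uses 100 nM EPAC1, 250 nM RAP1B-BODIPY-GDP and 50 uM GDP, with compounds in a concentration-titration series. After 5 min at room temperature, fluorescence (480 nm ex/540 nm em) is read every 5 min for 30 min. Data are normalized to control ATA and DMSO.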

[2] = molecular target: Rap guanine nucleotide exchange factor 3 (Homo sapiens) (UniProt O95398); experiment: Confirmatory qHTS for agonist of cAMP-regulated guanine nucleotide exchange factor 3 (EPAC1) (AID 1645881); further: nearly all actives have a fitted effect of over 75% in size;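 on activation: EPAC1 catalysed release of BODIPY-GDP from Rap1B seen as fluorescence loss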
[3] = molecular target: Rap guanine nucleotide exchange factor 4 (Homo sapiens) (UniProt Q8WZA2); experiment: Confirmatory qHTS for agonist of cAMP-regulated guanine nucleotide exchange factor 4 (EPAC2) (AID 1645884);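 further: nucleotide exchange releases bodipy-GDP from Rap1 and this lowers its fluorescence; nearly all actives have a fitted effect of over 65% in size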
[4] = molecular target: Rap guanine nucleotide exchange factor 4 (Homo sapiens) (UniProt Q8WZA2); experiment: Confirmatory qHTS for antagonist of cAMP-regulated guanine nucleotide exchange factor 4 (EPAC2) (AID 1645885); further: nearly all actives have a fitted effect of over 25% in size
[5] = molecular target: Rap guanine nucleotide exchange factor 3 (Homo sapiens) (UniProt O95398); experiment: Counterscreen qHTS for antagonist of cAMP-regulated guanine nucleotide exchange factor 3 (EPAC1) (AID 1645888);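 on activity change, negative = inhibition: fluorescence loss as bound BODIPY-GDP is released from Rap1B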
In short: (§1)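 Measured: fluorescence of BODIPY-GDP bound to Rap1B, which falls as exchange proceeds. Conditions include 50 uM competing GDP, 5 and 30 min reads, and a later cAMP challenge for antagonist detection.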

[6] = molecular target: Rap guanine nucleotide exchange factor 3 (Homo sapiens) (UniProt O95398); experiment: Counterscreen qHTS for agonist of cAMP-regulated guanine nucleotide exchange factor 3 (EPAC1) (AID 1645889); further: nearly all actives have a fitted effect of over 40% in size
In short: as §1
Potency means the concentration at half of the fitted maximal effect.

Chain of Rap guanine nucleotide exchange factor 4 (Homo sapiens) (Q8WZA2 whole entry, looked up): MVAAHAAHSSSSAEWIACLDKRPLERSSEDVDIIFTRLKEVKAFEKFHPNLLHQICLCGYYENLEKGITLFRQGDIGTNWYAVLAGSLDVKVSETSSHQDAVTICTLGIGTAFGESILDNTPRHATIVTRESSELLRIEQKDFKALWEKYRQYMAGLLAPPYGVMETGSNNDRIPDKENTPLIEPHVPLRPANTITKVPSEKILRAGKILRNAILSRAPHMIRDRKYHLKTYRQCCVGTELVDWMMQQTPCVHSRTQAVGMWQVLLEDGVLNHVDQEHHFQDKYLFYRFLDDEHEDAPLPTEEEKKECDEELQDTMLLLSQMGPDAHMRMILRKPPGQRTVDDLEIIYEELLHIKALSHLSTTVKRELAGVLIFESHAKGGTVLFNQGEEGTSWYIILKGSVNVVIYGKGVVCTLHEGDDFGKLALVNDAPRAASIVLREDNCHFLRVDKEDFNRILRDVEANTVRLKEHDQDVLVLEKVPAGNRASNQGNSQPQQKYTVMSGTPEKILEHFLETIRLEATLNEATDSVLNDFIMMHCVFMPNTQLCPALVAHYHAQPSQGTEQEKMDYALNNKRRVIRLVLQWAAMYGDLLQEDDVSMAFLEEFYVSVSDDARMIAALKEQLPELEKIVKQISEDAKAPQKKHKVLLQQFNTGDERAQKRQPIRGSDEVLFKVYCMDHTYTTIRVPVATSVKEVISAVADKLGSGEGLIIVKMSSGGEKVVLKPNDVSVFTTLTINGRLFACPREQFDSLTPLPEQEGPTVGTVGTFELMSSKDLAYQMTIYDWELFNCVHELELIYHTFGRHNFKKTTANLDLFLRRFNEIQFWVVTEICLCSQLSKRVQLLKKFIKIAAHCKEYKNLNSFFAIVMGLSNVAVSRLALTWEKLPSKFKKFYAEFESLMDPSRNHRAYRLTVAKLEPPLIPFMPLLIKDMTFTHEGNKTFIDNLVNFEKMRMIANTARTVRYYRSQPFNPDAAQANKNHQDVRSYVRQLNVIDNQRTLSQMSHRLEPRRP
Chain of Rap guanine nucleotide exchange factor 3 (Homo sapiens) (O95398 whole entry, looked up): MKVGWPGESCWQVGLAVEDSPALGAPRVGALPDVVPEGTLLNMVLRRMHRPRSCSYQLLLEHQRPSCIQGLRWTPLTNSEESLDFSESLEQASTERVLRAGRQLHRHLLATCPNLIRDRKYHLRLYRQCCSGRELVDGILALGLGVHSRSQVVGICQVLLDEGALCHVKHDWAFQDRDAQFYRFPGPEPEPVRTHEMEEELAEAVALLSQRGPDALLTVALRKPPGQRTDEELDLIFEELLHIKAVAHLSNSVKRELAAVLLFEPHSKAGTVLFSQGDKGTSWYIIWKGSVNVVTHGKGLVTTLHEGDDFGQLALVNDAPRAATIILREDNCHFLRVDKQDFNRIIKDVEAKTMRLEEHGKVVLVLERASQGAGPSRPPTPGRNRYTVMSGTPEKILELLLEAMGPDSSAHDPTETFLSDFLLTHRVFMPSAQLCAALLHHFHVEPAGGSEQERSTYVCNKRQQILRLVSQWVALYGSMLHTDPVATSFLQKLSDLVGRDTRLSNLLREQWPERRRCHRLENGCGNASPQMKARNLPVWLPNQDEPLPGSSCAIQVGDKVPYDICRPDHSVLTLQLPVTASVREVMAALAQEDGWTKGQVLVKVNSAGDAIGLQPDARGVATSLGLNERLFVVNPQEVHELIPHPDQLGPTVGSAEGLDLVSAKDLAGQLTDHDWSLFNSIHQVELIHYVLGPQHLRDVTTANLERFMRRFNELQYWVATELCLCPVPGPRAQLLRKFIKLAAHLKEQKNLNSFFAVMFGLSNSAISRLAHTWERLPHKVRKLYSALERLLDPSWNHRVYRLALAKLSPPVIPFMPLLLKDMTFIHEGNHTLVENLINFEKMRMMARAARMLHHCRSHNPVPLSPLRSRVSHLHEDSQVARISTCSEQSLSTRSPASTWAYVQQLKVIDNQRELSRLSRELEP

SMILES	Potency [1]	Potency [2]	Potency [3]	Potency [4]	Potency [5]	Potency [6]	activation [3]	activity change, negative = inhibition [5]	activation [6]
Cc1[nH]n(-c2ccccc2)c(=O)c1C(c1cc(Cl)ccc1O)c1c(C)[nH]n(-c2ccccc2)c1=O	75.7 µM (active)	inactive	inactive	inactive	inactive	2.51 µM (active)	–	–	–
CC(C)N(Cc1cn(C)nc1-c1cccc(Cl)c1)Cc1nccn1C	inactive	inactive	–	inactive	–	–	1.24% [at 17.1 µM, percent relative to cAMP agonist control]	-5.68% [at 30.8 µM]	15% [at 30.8 µM]
COc1ccccc1-n1c(-c2ccccc2)c[n+]2c1CCc1ccccc1-2	inactive	inactive	inactive	inactive	inactive	inactive	–	–	–
Cc1ccccc1C(=O)/C(C#N)=N/Nc1c(C)n(C)n(-c2ccccc2)c1=O	42.6 µM (active)	inactive	inactive	67.5 µM (active)	79.4 µM (active)	inactive	–	–	–
Cc1ccc(C(=O)Nc2sc(C)c(C)c2C(=O)c2ccccc2)cc1	inactive	inactive	–	inactive	–	–	4.34% [at 17.1 µM, percent relative to cAMP agonist control]	-1.59% [at 30.8 µM]	-4.34% [at 30.8 µM]
O=C(CN1C(=O)N/C(=C\c2ccccc2OCc2ccc(C(=O)O)cc2)C1=O)Nc1ccccc1F	28.2 µM (active)	inactive	–	inactive	–	–	5.81% [at 17.1 µM, percent relative to cAMP agonist control]	-13.4% [at 30.8 µM]	19.6% [at 30.8 µM]
CCOc1ccccc1C(=O)N(Cc1cccs1)c1ccc(Cl)cc1	inactive	inactive	inactive	inactive	inactive	inactive	–	–	–
COc1ccc(CNc2cccnc2)c(OC)c1OC	inactive	inactive	–	inactive	–	–	-6.76% [at 17.1 µM, percent relative to cAMP agonist control]	-16% [at 30.8 µM]	15.5% [at 30.8 µM]
Cc1nnc(N/N=C\c2ccc(-c3ccccc3[N+](=O)[O-])o2)n1N	inactive	inactive	–	inactive	–	–	4.31% [at 17.1 µM, percent relative to cAMP agonist control]	7.63% [at 30.8 µM]	36.2% [at 30.8 µM]
NC(=O)c1sc(=S)n2c1[nH]c(=O)c1sccc12	16.9 µM (active)	inactive	inactive	inactive	inactive	inactive	–	–	–
O=C(Nc1cccc(Cl)c1)OC1CCCCc2cccnc21 (stereo not given)	inactive	inactive	–	inactive	–	–	5.07% [at 17.1 µM, percent relative to cAMP agonist control]	-21.2% [at 30.8 µM]	25.6% [at 30.8 µM]
CCc1ccccc1N(CC(=O)NCCc1ccccc1)C(=O)CCC(=O)Nc1ccccn1	inactive	inactive	inactive	inactive	inactive	inactive	–	–	–
CC(=O)N1c2ccc(S(=O)(=O)NCCc3ccccc3)cc2CC1C (stereo not given)	inactive	inactive	inactive	inactive	inactive	inactive	–	–	–
O=C1NC(=O)/C(=C/c2ccccn2)S1	inactive	inactive	inactive	inactive	inactive	inactive	–	–	–
CCOC(=O)/C(C#N)=C/c1ccc(N2CCCCC2)cc1	inactive	56.2 µM (active)	–	inactive	–	–	7.82% [at 17.1 µM, percent relative to cAMP agonist control]	-1.56% [at 30.8 µM]	18.2% [at 30.8 µM]
CCCN(CC(=O)Nc1ccccc1C)C(=O)C1CCN(S(=O)(=O)c2ccccc2C(F)(F)F)CC1	inactive	inactive	inactive	inactive	inactive	inactive	–	–	–
Nc1nc(CSc2nnnn2-c2ccc(Cl)cc2)nc(N2CCOCC2)n1	inactive	inactive	–	inactive	–	–	5.65% [at 17.1 µM, percent relative to cAMP agonist control]	9.77% [at 30.8 µM]	8.16% [at 30.8 µM]
C/C(=N\NC(=O)C1CC1)c1cccs1	inactive	inactive	inactive	inactive	inactive	inactive	–	–	–
CCOC(=O)Cn1c(=O)oc2cc(S(=O)(=O)Nc3c(C)cc(C)cc3C)ccc21	inactive	inactive	–	inactive	–	–	4.43% [at 17.1 µM, percent relative to cAMP agonist control]	-16.5% [at 30.8 µM]	25.1% [at 30.8 µM]
Cc1ccccc1OCc1nc2ccccc2n1Cc1ccccc1Cl	inactive	inactive	inactive	inactive	inactive	inactive	–	–	–

SMILES	Potency [1]	Potency [2]	Potency [3]	Potency [4]	Potency [5]	Potency [6]	activation [3]	activity change, negative = inhibition [5]	activation [6]
Cc1ccc(S(=O)(=O)N2CCCCC2)cc1C(=O)NCCC1=CCCCC1	inactive	inactive	inactive	inactive	inactive	inactive	–	–	–
COc1ccc(S(=O)(=O)Nc2ccc(OCC(=O)O)cc2)c2ccccc12	inactive	inactive	inactive	47.8 µM (active)	inactive	inactive	–	–	–
CCC(=O)OCCCNc1nc(-c2ccc(Cl)cc2)nc2ccccc12	inactive	inactive	inactive	inactive	inactive	inactive	–	–	–
COC(=O)c1sccc1NS(=O)(=O)c1ccccc1[N+](=O)[O-]	inactive	inactive	–	inactive	–	–	-1.71% [at 17.1 µM, percent relative to cAMP agonist control]	-0.412% [at 30.8 µM]	33.8% [at 30.8 µM]
O=C(O)COc1ccc(NC(=O)C(c2ccccc2)c2ccccc2)cc1	inactive	inactive	inactive	33.8 µM (active)	inactive	inactive	–	–	–
CC(Oc1ccccc1)C(=O)Nc1nnc(S(=O)(=O)N2CCCCC2)s1 (stereo not given)	inactive	inactive	inactive	inactive	inactive	inactive	–	–	–
COc1ccccc1C(=O)NC(CCSC)C(=O)NCc1ccccn1 (stereo not given)	inactive	inactive	–	inactive	–	–	-0.555% [at 17.1 µM, percent relative to cAMP agonist control]	-16.2% [at 30.8 µM]	-9.2% [at 30.8 µM]
CC(C)CNc1cc(Cl)c(S(=O)(=O)NCC(C)C)cc1C(=O)O	inactive	inactive	–	inactive	–	–	1.7% [at 17.1 µM, percent relative to cAMP agonist control]	8.12% [at 30.8 µM]	-0.574% [at 30.8 µM]
COc1ccccc1Sc1nc(-c2ccccc2)ncc1OC	inactive	inactive	–	inactive	–	–	11.6% [at 17.1 µM, percent relative to cAMP agonist control]	8.06% [at 30.8 µM]	18.8% [at 30.8 µM]
Cc1ccc(S(=O)(=O)/N=C2/NC(=O)/C(=C/c3ccccc3)S2)cc1	42.6 µM (active)	inactive	inactive	inactive	inactive	inactive	–	–	–
N#Cc1cc(C(=O)c2cc(F)ccc2O)cn(-c2nccs2)c1=O	inactive	100 µM (active)	112 µM (active)	inactive	inactive	39.8 µM (active)	–	–	–
N#Cc1c(-c2ccccc2)nc(SCc2ccc(Cl)cc2)[nH]c1=O	33.8 µM (active)	inactive	inactive	33.8 µM (active)	inactive	inactive	–	–	–
O=C(NC1CCN(Cc2ccccc2)CC1)c1cn(-c2ccccc2)nc1-c1cccnc1	inactive	inactive	inactive	inactive	inactive	inactive	–	–	–
Cc1ccc2[nH]cc(C(c3ccccc3)c3ccc(C)s3)c2c1 (stereo not given)	inactive	inactive	inactive	inactive	inactive	inactive	–	–	–
CCOc1cc(-c2nnc(NC(=O)C3=COCCO3)o2)cc(OCC)c1OCC	inactive	inactive	–	inactive	–	–	-6.21% [at 17.1 µM, percent relative to cAMP agonist control]	3.19% [at 30.8 µM]	5.03% [at 30.8 µM]
O/C=c1\ccc2cccc3nc(C(F)(F)F)nc1c23	inactive	100 µM (active)	100 µM (active)	inactive	inactive	39.8 µM (active)	–	–	–
Cc1noc(NS(=O)(=O)c2ccc(NC(=O)CSc3nnc4c(n3)[nH]c3ccccc34)cc2)c1C	23.9 µM (active)	inactive	inactive	inactive	inactive	inactive	–	–	–
Cc1cccc(-c2nc(SCC(=O)Nc3cccc(C(F)(F)F)c3)n3[nH]c(=O)cc3n2)c1	84.9 µM (active)	inactive	inactive	inactive	inactive	inactive	–	–	–
O=C(Cn1cnc2scc(-c3cccc([N+](=O)[O-])c3)c2c1=O)NCc1ccco1	37.9 µM (active)	inactive	inactive	inactive	inactive	inactive	–	–	–
O=C(c1ccc(Br)cc1)N(Cc1cccs1)c1ccc(F)cc1	inactive	inactive	inactive	inactive	inactive	inactive	–	–	–
